Measured values from PubChem BioAssay (Tox21).
Inconclusive results are not listed. A number with no mark means an inactive call. The call rests on the fitted dose curve.

Target: Muscarinic acetylcholine receptor M1 (Homo sapiens) (UniProt P11229)
Assay: Cholinergic receptor muscarinic 1 (CHRM1) small molecule antagonists, cell-based qHTS assay (AID 1963588); further: nearly all actives have a fitted effect of over 40% in size
Details: CHRM1-CHO antagonist mode, calcium flux fluorescence; series mostly up to 61.5 µM; activity, negative = inhibition: at the top concentration
Source text: National Center for Advancing Translational Sciences [NCATS]
Division of Preclinical Innovation [DPI]
U.S. Environmental Protection Agency [EPA]
National Institutes of Environmental Health Sciences [NIEHS]
National Toxicology Program [NTP]
U.S. Food and Drug Administration [FDA]
The CHRM1 is a muscarinic receptor. This receptor plays a crucial role in learning and memory processes and has long been identified as a promising therapeutic target for the improvement of cognitive decline in Alzheimer's disease (AD). The CHRM1-CHO cell line stably expressing human muscarinic acetylcholine receptor M1 (CHRM1) can be used for screening agonists and antagonists of interactions between CHRM1 and its ligands. The CHRM1-CHO Calcium Flux Assay is a homogeneous fluorescence-based assay for detecting the intracellular calcium level using FDSS kinetic plate reader system.
Tox21 Assay Protocol Summary:
CHRM1-CHO cells were dispensed at 1000 cells/3uL/well in 1536-well black-clear bottom plates using a Multidrop Dispenser. After the assay plates were incubated at a 37 C/5% CO2 incubator for 18 h, 3 uL of Dye Loading Buffer was transferred to the assay plate by a Flying Reagent Dispenser. The assay plates were incubated at 37 C for 1h. For antagonist mode, 23 nL of compounds dissolved in DMSO, positive controls or DMSO only was transferred to the assay plate by a pin tool. After 5 min incubation at room temperature, 1.5 uL of acetylcholine at 50nM was added to each well. The fluorescence intensity in the plates was measured using FDSS 7000EX kinetic plate reader for 3 min at 1 sec intervals. Each test compound was measured at 15 concentrations in three independent runs.
On the % scale 0 is the no-effect control and ±100 the full control effect.

Sequence of Muscarinic acetylcholine receptor M1 (Homo sapiens) (P11229 whole entry, looked up): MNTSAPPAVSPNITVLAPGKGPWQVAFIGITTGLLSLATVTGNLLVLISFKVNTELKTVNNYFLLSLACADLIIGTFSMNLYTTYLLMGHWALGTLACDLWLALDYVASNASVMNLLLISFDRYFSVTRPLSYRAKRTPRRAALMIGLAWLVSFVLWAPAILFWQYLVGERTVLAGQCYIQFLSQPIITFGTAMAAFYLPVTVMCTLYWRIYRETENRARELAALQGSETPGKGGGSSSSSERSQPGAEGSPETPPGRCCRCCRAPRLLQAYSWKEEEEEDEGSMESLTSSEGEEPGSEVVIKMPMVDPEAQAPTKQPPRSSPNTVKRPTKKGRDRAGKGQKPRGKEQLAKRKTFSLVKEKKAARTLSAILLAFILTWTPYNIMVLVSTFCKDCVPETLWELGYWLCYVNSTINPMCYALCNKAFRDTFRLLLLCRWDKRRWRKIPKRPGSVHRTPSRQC

Compared with CN1CCN(N)CC1, COc1ccccc1OCC(O)CN1CCN(CC(=O)Nc2c(C)cccc2C)CC1 (stereo not given) is lower in “activity, negative = inhibition” value: 23.2% [at 28.3 µM] for the first, 10.1% [at 28.3 µM] for the second.

Going from O=C(O)c1cccc(-c2noc(-c3ccccc3F)n2)c1 to CCN(CC)CCc1nc(-c2ccccc2)no1, the “activity, negative = inhibition” value falls from 7.78% [at 28.3 µM] to -14.4% [at 28.3 µM].

First: NNc1nnc(NN)c2ccccc12
Second: Cc1nc2ccccc2n1Cc1ccc(Cl)cc1
The “activity, negative = inhibition” value of the first is higher: 0.149% [at 28.3 µM] for the first, -21.8% [at 28.3 µM] for the second.

Compared with NS(=O)(=O)c1cc2c(cc1Cl)CN(C1CCCCC1)C2=O, CC(C)(C)C1=CC(=O)C(C(C)(C)C)=CC1=O is higher in “activity, negative = inhibition” value: 3.32% [at 28.3 µM] for the first, 5.42% [at 28.3 µM] for the second.

First: CC(=O)O[C@H]1CC[C@@]2(C)C(=CC[C@@H]3[C@@H]2CC[C@]2(C)C(C(C)=O)=CC[C@@H]32)C1
Second: CCC(=O)Oc1ccc2c(c1)CC[C@@H]1[C@@H]2CC[C@@]2(C)[C@H]1C[C@@H](OC(=O)CC)[C@@H]2OC(=O)CC
The “activity, negative = inhibition” value of the first is lower: -0.891% [at 28.3 µM] for the first, 9.61% [at 28.3 µM] for the second.

Going from O=c1[nH]c(=O)n([C@H]2O[C@H](CO)[C@@H](O)[C@@H]2O)cc1/C=C\Br to Cn1nnc2c(C(N)=O)ncn2c1=O, the “activity, negative = inhibition” value rises from 1.34% [at 28.3 µM] to 29.9% [at 28.3 µM].

Compared with C[N+](C)(C)CCCCCCCCCC[N+](C)(C)C, CCCC(C(=O)OCCN(CC)CC)(c1ccccc1)c1ccccc1 is higher in “activity, negative = inhibition” value: -14.5% [at 28.3 µM] for the first, 3.32% [at 28.3 µM] for the second.

For COc1ccc(CN(CCN(C)C)c2ncccn2)cc1, the “activity, negative = inhibition” value was 2.12% [at 28.3 µM].

First: Nc1c(N=Nc2ccc(-c3ccc(N=Nc4cc(S(=O)(=O)O)c5ccccc5c4N)cc3)cc2)cc(S(=O)(=O)O)c2ccccc12
Second: CCn1c2ccccc2c2cc([N+](=O)[O-])ccc21
The “activity, negative = inhibition” value of the first is higher: 2.9% for the first, 0.324% for the second.

Going from COCCCCCCCCOCCC[Si](C)(O[Si](C)(C)C)O[Si](C)(C)C to CCC(C)(CCCC(C)C)OC(C)=O (stereo not given), the “activity, negative = inhibition” value falls from -4.32% to -6.77%.

Compared with Cc1ccc(NC(N)=O)cc1, Cc1ccccc1C(=O)O is lower in “activity, negative = inhibition” value: 0.236% for the first, -21.1% for the second.

First: OCCNCc1ccccc1
Second: O=C(Nc1ccccc1)Nc1ccccc1
The “activity, negative = inhibition” value of the first is lower: -12.2% for the first, -5.99% for the second.

First: CCN(CC)c1cccc(C)c1
Second: CCc1ccc(CC)cc1
The “activity, negative = inhibition” value of the first is lower: -2.11% for the first, 8.45% for the second.

First: CCOC(=O)CC(=O)c1cc(F)c(Cl)nc1Cl
Second: Cc1nc2ccc(Cl)cc2[nH]1
The “activity, negative = inhibition” value of the first is lower: -20.6% for the first, 0.775% for the second.

First: CCCCC(CC)C(=O)OC(C)C (stereo not given)
Second: CCCCOC(=O)CC
The “activity, negative = inhibition” value of the first is higher: 15.3% for the first, 6.62% for the second.

Compared with CC(C)(O)CCC(C)(C)O, CC(C)=CC(=O)C=C(C)C is lower in “activity, negative = inhibition” value: 24.7% for the first, 4.53% for the second.

Going from CCOc1ccccc1N to O=C1OC(=O)c2cccc3cccc1c23, the “activity, negative = inhibition” value rises from -25.3% to -15.6%.

First: CCN(Cc1c(F)cccc1Cl)c1c([N+](=O)[O-])cc(C(F)(F)F)cc1[N+](=O)[O-]
Second: O=Cc1ccc(F)c(Br)c1
The “activity, negative = inhibition” value of the first is higher: 0.618% for the first, -9.3% for the second.

Compared with O=C(O)c1cccc(C(=O)O)n1, CC12CCCC=C1C(=O)OC2=O (stereo not given) is lower in “activity, negative = inhibition” value: 2.42% for the first, -7.11% for the second.

Compared with CC1CC(C)C(=O)C1=O (stereo not given), C=CC1CO1 (stereo not given) is lower in “activity, negative = inhibition” value: -2.68% for the first, -13.4% for the second.

Work on CCCCN1C=CN(C)C1 yielded an activity, negative = inhibition of 0.644% [at 12.6 µM].
